Hit rate of the full screen: of about 39,000 compounds, about 500 (1.3%) were called active. The entries come from a sample that favours actives as a whole.
Each compound was assayed on S. aureus RN4220 (assay: growth inhibition call (relative growth <= 0.2)). Settings: 50 µM.

| Structure (SMILES) | growth inhibition call |
| --- | --- |
| C[C@H]1O[C@H](C[N+](C)(C)C)C[C@@H]1O | inactive |
| CC=Cc1ccc2c(c1)OCO2 | inactive |
| CCCCS(=O)(=O)N1C[C@H]2CNC[C@@H]2C1 | inactive |
| COC(=O)C[C@@H]1CC[C@@H]2NC[C@H](O)COC[C@H]2O1 | inactive |
| CN[C@@H]1[C@@H](O)[C@@H](O[C@@H]2[C@H](O)[C@@H](O[C@H]3O[C@H]([C@@H](C)O)[C@@H](O)[C@H](O)[C@H]3N)[C@H](N)C[C@@H]2N)OC[C@]1(C)O | inactive |
| Cn1ncnc2c(=O)n(C)c(=O)nc1-2 | inactive |
| C[C@H](O)[C@@]12[C@H]3CC=C[C@@H]1N2CC3 (stereo partly drawn) | inactive |
| c1ccc2cc3c(cc2c1)-c1cccc2cccc-3c12 | inactive |
| CN[C@@H]1[C@@H](O)[C@@H](O[C@@H]2[C@@H](O)[C@H](O[C@H]3O[C@H](CN)CC[C@H]3N)[C@@H](N)C[C@H]2N)OC[C@]1(C)O.CN[C@@H]1[C@@H](O)[C@@H](O[C@@H]2[C@@H](O)[C@H](O[C@H]3O[C@H]([C@@H](C)N)CC[C@H]3N)[C@@H](N)C[C@H]2N)OC[C@]1(C)O.CN[C@@H]1[C@@H](O)[C@@H](O[C@@H]2[C@@H](O)[C@H](O[C@H]3O[C@H]([C@@H](C)NC)CC[C@H]3N)[C@@H](N)C[C@H]2N)OC[C@]1(C)O | inactive |
| [O-][n+]1ccccc1[S][Zn][S]c1cccc[n+]1[O-] | active |
| Oc1ccc(Cl)cc1Cc1cc(Cl)ccc1O | inactive |
| C[N+]1(C)C2CC(OC(=O)C(CO)c3ccccc3)CC1C1OC12.[Br-] (stereo not drawn) | inactive |
| COCCCNC(=O)C1[C@@H]2CC[C@H]1CNC2 (stereo partly drawn) | inactive |
| CN(C)[C@@H]1C(=O)C(C(N)=O)=C(O)[C@@]2(O)C(O)=C3C(=O)c4c(O)cccc4[C@](C)(O)[C@H]3C[C@@H]12 | active |
| CCCCCCCCCc1ccc(O)cc1 | inactive |
| OCCN1CC2(CCN(c3nccs3)C2)C1 | inactive |
| COc1cc2c3cc1Oc1c(OC)c(OC)cc4c1[C@@H](Cc1cccc(c1)Oc1ccc(c(O)c1)C[C@@H]3N(C)CC2)N(C)CC4 | inactive |
| CC(C)[C@@H](Br)C(=O)NC(N)=O | inactive |
| N[C@@]1(C(=O)O)CC[C@@H](C(=O)O)C1.N[C@]1(C(=O)O)CC[C@H](C(=O)O)C1 | inactive |
| CCCCOC(=O)c1ccccc1C(=O)OCCCC | inactive |
| CC(C)=CCCC1(C)C=Cc2c(O)c3c(c(CC=C(C)C)c2O1)OC12C(=CC4CC1C(C)(C)OC2(CC=C(C)C(=O)O)C4=O)C3=O (stereo not drawn) | inactive |
| CC(C)c1cc2c(c(O)c1O)C1(C(=O)O)CCCC(C)(C)C1CC2 (stereo not drawn) | inactive |
| CC[C@@H](C)C(=O)O[C@H]1[C@H](O)[C@H]2[C@@H](CN3C[C@@H](C)CC[C@@H]3[C@@]2(C)O)[C@H]2C[C@]34O[C@]5(O)[C@@H](OC(=O)[C@@](C)(O)CC)CC[C@@]3(C)[C@@H]5[C@@H](OC(C)=O)[C@@H](OC(C)=O)[C@@H]4[C@@]21O | inactive |
| CCC(COC(=O)c1cc(OC)c(OC)c(OC)c1)(c1ccccc1)N(C)C.O=C(O)C=CC(=O)O (stereo not drawn) | inactive |

| Structure (SMILES) | growth inhibition call |
| --- | --- |
| O=C1C=CC(=O)c2c(O)cccc21 | inactive |
| CC12CCC(O)CC1CCC1C2CC(O)C2(C)C(C3=CC(=O)OC3)CCC12O (stereo not drawn) | inactive |
| O=[N+]([O-])c1ccc([As](=O)(O)O)cc1 | inactive |
| NC(=O)c1cc([N+](=O)[O-])cc([N+](=O)[O-])c1 | inactive |
| O=c1cccc2n1C[C@@H]1C[C@H]2CN(CCO)C1 | inactive |
| CNCC(=O)c1ccc(O)c(O)c1 | inactive |
| COc1ccc2c(c1)C[C@H](N)C2 | inactive |
| Cc1[nH]c2ccc(O)cc2c1CCN | inactive |
| Oc1ccccc1-c1ccccc1O | inactive |
| O[C@H]1[C@H](O)[C@@H](O)CN2CC[C@H](O)[C@H]12 | inactive |
| CN(C)[C@@H]1C(=O)[C@@H](C(N)=O)C(=O)[C@@]2(O)C(=O)[C@H]3C(=O)c4c(O)ccc(Cl)c4[C@@](C)(O)[C@H]3C[C@@H]12 | active |
| OCC(Br)(Br)Br | inactive |
| C[C@H]1CN([C@@H](C)CO)C(=O)CCCn2nncc2CO[C@H]1CN(C)C(=O)Oc1ccc2ccccc2c1 | inactive |
| O=C([O-])Cc1ccccc1.[Na+] | inactive |
| Clc1cc2c(cc1Cl)Oc1cc(Cl)c(Cl)cc1O2 | inactive |
| CNc1ccc(C(=O)C[C@@H](O)CC[C@@H](C)[C@H]2OC(=O)C[C@@H](O)CC(=O)C[C@@H](O)C[C@@H](O)C[C@@H](O)C[C@@H](O)C[C@@]3(O)C[C@@H](O)[C@H](C(=O)OC)[C@@H](C[C@@H](O[C@@H]4O[C@H](C)[C@@H](O)[C@H](N)[C@@H]4O)\C=C/C=C\C=C/C=C\C=C/C=C\C=C/[C@@H]2C)O3)cc1 | inactive |
| CCN(CC)S(=O)(=O)c1ccc(Cn2nc(C(=O)Nc3ccc(N4CCCCC4)cc3)c3ccccc32)cc1 | inactive |
| COC(=O)[C@@H](N)CCCNC(N)=N[N+](=O)[O-] | inactive |
| CCOP(=S)(OCC)Oc1nc(Cl)c(Cl)cc1Cl | inactive |
| C[C@@H]1CN([C@@H](C)CO)C(=O)CCCn2cc(nn2)CO[C@@H]1CN(C)C(=O)Oc1cccc2ccccc12 | inactive |
| O=[As]O[As]=O (stereo not drawn) | inactive |
| O=C1O[C@H]2CN[C@@H]1C2 | inactive |
| C[C@H]1CN([C@@H](C)CO)C(=O)CCCn2nncc2CO[C@@H]1CN(C)C(=O)Oc1ccc2ccccc2c1 | inactive |
| O=[N+]([O-])C(Br)(CO)CO [listing 1 of 2 here] | active |

| Structure (SMILES) | growth inhibition call |
| --- | --- |
| CCCC[C@@H](C)[C@@H](OC(=O)C[C@@H](CC(=O)O)C(=O)O)[C@H](C[C@@H](C)C[C@H](O)CCCC[C@@H](O)C[C@H](O)[C@H](C)N)OC(=O)C[C@@H](CC(=O)O)C(=O)O | inactive |
| CCNS(=O)(=O)C(F)(F)C(F)(F)C(F)(F)C(F)(F)C(F)(F)C(F)(F)C(F)(F)C(F)(F)F | inactive |
| O=C(c1ccccc1)C12CN3CN(CN(C3)C1)C2 | inactive |
| CC(=CCn1c[n+](C)c2c(N)ncnc21)CCC1(C)C(C)CCC2(C)C(C)=CCCC21.[Cl-] (stereo not drawn) | active |
| O=C(NCNC(=O)N[C@H]1C(=O)NC(=O)N1CO)N[C@H]1C(=O)NC(=O)N1CO | inactive |
| Cl.Oc1noc2c1CCNC2 | inactive |
| CNC(C)C(O)c1ccccc1.Cl (stereo not drawn) | inactive |
| C=C(C)[C@@H]1CCC(C)=C[C@H]1c1c(OC)cc(C)cc1OC | inactive |
| CC(=O)NN1Cc2ccccc2C1=N | inactive |
| Cc1nc(-c2ccc(-c3ccc(C(=O)N4CCc5cc6c(cc54)C4(CCN(C)CC4)CO6)cc3)c(C)c2)no1 | active |
| COc1cccc2c1C(=O)c1c(O)c3c(c(O)c1C2=O)C[C@@](O)(C(=O)CO)C[C@@H]3O[C@H]1C[C@H](N2CCO[C@H](OC)C2)[C@H](O)[C@H](C)O1 | active |
| CC(C)[N+](C)(CCC(C(N)=O)(c1ccccc1)c1ccccc1)C(C)C.[I-] | inactive |
| C[C@@H]1CN([C@H](C)CO)C(=O)CCCn2nncc2CO[C@@H]1CN(C)C(=O)Oc1ccc2ccccc2c1 | inactive |
| NC(=O)[C@H]1CNC(=O)C1 | inactive |
| O=C1[O][SbH]23[O]C(=O)[C@H]([O]2)[C@H]2[O][SbH]4([O]C(=O)[C@H]([O]4)[C@H]1[O]3)[O]C2=O | active |
| O=[N+]([O-])C(Br)(CO)CO [listing 2 of 2 here] | active |
| CC[C@@H](C(=O)[C@@H](C)[C@@H](O)[C@H](C)[C@@H]1O[C@@H]([C@@H](CC)C(=O)O)CC[C@@H]1C)[C@H]1O[C@]2(C=C[C@@H](O)[C@]3(CC[C@@](C)([C@H]4CC[C@](O)(CC)[C@H](C)O4)O3)O2)[C@H](C)C[C@@H]1C | active |
| Oc1ccccc1N1CCNCC1 | inactive |
| CCCCCCCCCCCCCCCC[n+]1ccccc1.[Cl-] | inactive |
| C[C@@H](N)Cc1c[nH]c2ccc(O)cc12 | inactive |
| CC(=O)OC1CC(OC2C(O)CC(OC3C(O)CC(OC4CCC5(C)C(CCC6C5CC(O)C5(C)C(C7=CC(=O)OC7)CCC65O)C4)OC3C)OC2C)OC(C)C1OC1OC(CO)C(O)C(O)C1O (stereo not drawn) | inactive |
| O=C1[O][SbH]23[O]C(=O)C([O]2)C2[O][SbH]4([O]C(=O)C([O]4)C1[O]3)[O]C2=O | inactive |
| CNC1C(O)C(OC2C(N)CC(N)C(OC3OC(C(C)O)C(O)C(O)C3N)C2O)OCC1(C)O (stereo not drawn) | active |
| CCCC12CNCC(C)(CNC1)C2=O | inactive |

| Structure (SMILES) | growth inhibition call |
| --- | --- |
| Cc1cc2c(C(C)C)c(O)c(O)c(C=O)c2c(O)c1-c1c(C)cc2c(C(C)C)c(O)c(O)c(C=O)c2c1O | inactive |
| CO[C@@H]1C=C[C@@H]2[C@H]1N2CCCO (stereo partly drawn) | inactive |
| CN(C)C(=O)CCC(=O)N1C[C@H]2C[C@@H]1CN2 | inactive |
| O.O.O.O=C([O-])C1[O][Sb]2[O]C(=O)C([O]2)C(C(=O)[O-])[O][Sb]2[O]C(=O)C1[O]2.[K+].[K+] (stereo not drawn) | inactive |
| CCC1=C[C@@H]2[C@H](C1)C[C@]2(CN)CC(=O)O | inactive |
| CCn1cnc2c(Nc3cccc(Cl)c3)nc(N[C@@H]3CCCC[C@@H]3N)nc21 | inactive |
| CCCCOC(=O)C1=CC(=O)CC(C)(C)O1 | inactive |
| CCO[C@H]1[C@H]2CC[C@@H]1NC2 | inactive |
| C[C@@H](CN)CC(=O)O | inactive |
| C[C@H]1O[C@H](O[C@H]2[C@H](O)[C@@H](O)[C@@H](O)[C@H](O)[C@@H]2O)[C@@H](N)C[C@@H]1NC(=N)C(=O)O | inactive |
| COP(=S)(OC)Oc1cc(Cl)c(Cl)cc1Cl | active |
| CCCC(=O)c1c(O)[nH]c(=O)[nH]c1=O | inactive |
| CCC1(C2OC(C3OC(O)(CO)C(C)CC3C)CC2C)CCC(C2(C)CCC3(CC(O)C(C)C(C(C)C(OC)C(C)C(=O)[O-])O3)O2)O1.[Na+] (stereo not drawn) | active |
| O=C1C=C2C(=CCOC2O)O1 (stereo not drawn) | active |
| CN1C[C@H](C(=O)N[C@]2(C)O[C@@]3(O)[C@@H]4CCCN4C(=O)[C@H](Cc4ccccc4)N3C2=O)C=C2c3cccc4[nH]cc(c34)C[C@H]21 | inactive |
| C=C[C@H]1[C@H](O[C@@H]2O[C@H](CO)[C@@H](O)[C@H](O)[C@H]2O)OC=C2C(=O)OCC[C@H]21 | inactive |
| O=C(O)C[C@H]1CC[C@@H]2NC[C@H](O)COC[C@H]2O1 | inactive |
| CO[C@H]1[C@@H](O)C[C@@H](O[C@H]2[C@@H](O)C[C@@H](O[C@H]3[C@@H](O)C[C@@H](O[C@H]4CC[C@@]5(C)[C@@H](CC[C@H]6[C@@H]5C[C@@H](O)[C@@]5(C)[C@H](C7=CC(=O)OC7)CC[C@@]65O)C4)O[C@@H]3C)O[C@@H]2C)O[C@@H]1C | inactive |
| O=C(O)C=CC(=O)O.c1ccc2nc(N3CCNCC3)ccc2c1 | inactive |
| C=CCOC(Cn1ccnc1)c1ccc(Cl)cc1Cl.O=S(=O)(O)O (stereo not drawn) | active |
| CN(C)C(=S)SSC(=S)N(C)C | active |
